# From PubChem BioAssay AID449762 (Southern Research Specialized Biocontainment Screening …, 2010)
# About 1,900 (0.58%) of roughly 330,000 compounds were called active. Inconclusive results (about 4%) are left out. Not all results are given here. Measured potencies and affinities stand elsewhere. Values without a mark were called inactive. No stated cut-off is given here; in the data, inconclusive means inhibition above about 70% without an active follow-up result; inactive means below that.
# Experiment: M. tuberculosis growth inhibition, HTS (AID 449762);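 further: bacterial growth assessed after seven days of incubation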
# Settings: M. tuberculosis H37Rv growth inhibition, 7H9 media; at 25 µM; hits give high values
row,SMILES,inhibition [%]
1,N/C(=N\OC(=O)c1cnn(-c2ccccc2)c1C(F)(F)F)c1cc(C(F)(F)F)cc(C(F)(F)F)c1,9.61
2,COc1cc(C2/C(=C(\O)c3ccc4c(c3)OCCO4)C(=O)C(=O)N2Cc2ccco2)ccc1O (stereo not given),-4.18
3,O=C(OCc1nc2ccccc2s1)c1ccco1,53.7
4,CSCc1ccc(C(=O)OCc2nc3ccccc3s2)o1,65.8
5,CC(=O)C1=C(O)C(=O)N(c2ccc(Br)cc2)C1c1cccc([N+](=O)[O-])c1 (stereo not given),-1.11
6,O=C(CS(=O)CC(=O)Nc1cnc2ccccc2c1)Nc1ccc(Cl)cc1 (stereo not given),47
7,CCOc1ccc(NC(=S)NC23CC4CC(CC(C4)C2)C3)cc1,-20.5
8,CSc1nsc(SC)c1C(=O)OCC(F)(F)F,-1.41
9,CCN1CCN(CC2COc3ccccc3O2)CC1 (stereo not given),-2.32
10,CCN(CC)C(=O)CN1CCC(c2nc3cc(C)c(C)cc3[nH]2)CC1,-1.85
11,CCC(C)N1C(=O)CCC1C(=O)NCCc1ccc(Cl)cc1 (stereo not given),5.11
12,CCCCOc1ccc(CC2CCC(=O)NC2=O)cc1 (stereo not given),12.4
13,CCOc1ccc(C(C)(C)C)cc1S(=O)(=O)n1nc(C)cc1C,-3.62
14,O=C(/C=C/c1ccccc1)Oc1ccc(C(=S)N2CCOCC2)cc1,13.4
15,COc1cc(C(=S)N2CCOCC2)ccc1OC(=O)/C=C/c1ccco1,5.25
16,CN(C)S(=O)(=O)c1ccc(Nc2ccc(-c3ccc4c(c3)OCCO4)nn2)cc1,2.53
17,CN(C(=O)c1cccc(NC(=O)c2ccccc2)c1)C1CCCCC1,-5.84
18,CCOc1ccc(-c2nn3c(-c4ccc(F)cc4)nnc3s2)cc1,0.65
19,COc1ccc(-c2nn3c(-c4ccccc4)nnc3s2)cc1,36.9
20,COc1ccccc1OCC(=O)N/N=C1/C=C(C)CC1,8.93
21,O=C(c1ccc(CNc2c(N3CCCC3)c(=O)c2=O)cc1)N1CCN(C2CCCCC2)CC1,38.8
22,Cc1ccc(CNC(=O)c2ccc(CNc3c(N4CCCC4)c(=O)c3=O)cc2)cc1,-5.18
23,COc1cc(NC(=O)c2ccc(CNc3c(N4CCOCC4)c(=O)c3=O)cc2)cc(OC)c1,-10.6

row,SMILES,inhibition [%]
1,COc1ccc(CNC(=O)C2CCC(CNc3c(N4CCOCC4)c(=O)c3=O)CC2)cc1 (stereo not given),-8.95
2,CC(C)C[C@H]1CNC(=O)C(=O)N1C[C@H](C)NC(=O)Cc1ccccc1,-3.35
3,N#Cc1cccc(C(=O)N(CCc2ccccc2)Cc2cccs2)c1,2.88
4,Cc1cc(NC(=O)CN(C)CC(=O)Nc2ccc(F)c(F)c2F)no1,-14.5
5,O=c1nc2n(c3ccc(Br)cc13)CCS2,14
6,N#Cc1c(-c2ccc(Br)cc2)nc2n(c1=O)CCCS2,-5.36
7,CC(C)n1nnnc1-c1ccc(Cl)cc1,-5.7
8,N#Cc1ccc(C23OCCN2CCn2c3c3ccccc3[n+]2[O-])cc1 (stereo not given),21.6
9,Cc1ccc(C23OCCN2CCn2nc4ccccc4c23)cc1 (stereo not given),-9.54
10,O=C(Nc1sc2c(c1C(=O)NC1CC1)CCCCCC2)c1ccco1,-5.06
11,c1cncc(C2CC(c3cccs3)n3ncnc3N2)c1 (stereo not given),-8.25
12,Cc1ccc2nc(/C(C#N)=C/c3ccc(O)c(O)c3)[nH]c2c1,0.8
13,Cc1ccc2nc(/C(C#N)=C/c3ccccc3C(=O)O)[nH]c2c1,-0.89
14,CCc1ccccc1NC(=O)CNC(=O)c1n[nH]c(=O)c2ccccc12,-6.75
15,C=C[C@@H]1c2cc(C)ccc2N(S(=O)(=O)c2ccc(C)cc2)[C@H](c2ccccc2)C1(C#N)C#N,-12.5
16,COc1cc(C)ccc1OCCOc1c(Cl)cc(Cl)cc1Cl,-4.9
17,COc1cc(C)ccc1OCCOc1c(C)cccc1Cl,62.7
18,CC(C)Oc1ccc(C(=O)NC(Cc2c[nH]c3ccccc23)C(=O)NN)cc1 (stereo not given),3.03
19,Cc1cc(Br)ccc1NC(=O)CN1CCN(c2ccccn2)CC1,-1.24
20,CC(C)NC(=O)c1cnc(N2CCN(c3ccccn3)CC2)c2ccccc12,-4.73
21,COc1ccccc1C(=O)Nc1ccc(Cc2ccncc2)cc1,-0.58
22,COc1ccc(Br)cc1C(=O)Nc1ccc(Cc2ccncc2)cc1,-1.26
23,O=C(NCCc1ccc(Cl)cc1)C1CCCN(c2ncnc3c2nc2n3CCCCC2)C1 (stereo not given),29.1

row,SMILES,inhibition [%]
1,NC(=O)C1CCN(C(=O)c2ccc(-c3ccccc3Cl)o2)CC1,-1.57
2,CC1CCCN(C(=O)c2ccc(-c3ccccc3Cl)o2)C1 (stereo not given),27.8
3,COCc1cc(C)nc(SCC[N+](C)(C)CC(=O)Nc2cccc(C)c2)c1C#N,10.4
4,CNc1nc2c(-c3ccc(Cl)cc3)nnn2c2ccccc12,8.01
5,NNc1nc2c(-c3ccc(Cl)cc3)nnn2c2ccccc12,-3.53
6,CCC(C)CCN1C(Nc2ccccc2)=NC[C@@H]1CC(C)C (stereo not given in full),-0.75
7,CN1C(C(=O)N2CCC3(CC2)OCCO3)=CC(c2ccc(F)cc2)=NS1(=O)=O,1.76
8,Cc1nonc1OCCNCCNc1ccccc1[N+](=O)[O-],5.53
9,Cc1nonc1OCCNc1ccc([N+](=O)[O-])c2cccnc12,2.82
10,C#CCOCCOCCOCCNc1nc(N2CCN(C(=O)[C@H](CCC(=O)O)n3cc(C(N)Cc4ccc(O)cc4)nn3)CC2)nc(N2CCN(C(=O)[C@H](Cc3cc4ccccc4[nH]3)n3cc(C(N)CC(C)C)nn3)CC2)n1 (stereo not given in full),-1.44
11,C#CCOCCOCCOCCNc1nc(N2CCN(C(=O)C(CCC(=O)O)n3cc(C(N)CC(C)C)nn3)CC2)nc(N2CCN(C(=O)C(Cc3cc4ccccc4[nH]3)n3cc(C(N)Cc4ccc(O)cc4)nn3)CC2)n1 (stereo not given),2.57
12,CCCNC(=O)OCc1cccnc1Sc1ccc(C)cc1,3.87
13,CC(C)(C)OC(=O)N1CCC[C@H]1c1nnc(SCc2c(F)cccc2Cl)o1,5.9
14,Cc1noc(C)c1COC(=O)c1ccc(-c2nc3ccccc3s2)s1,-0.34
15,CCCNC(=O)c1ccc(-c2nc3ccccc3s2)s1,11
16,CCCN(CC(=O)Nc1cc(Cl)ccc1Cl)C(=O)c1ccccn1,-9.27
17,Cc1ccc(SCCN2CCC(NC(=O)OCc3ccccc3)CCC2=O)cc1 (stereo not given),-5.79
18,O=C(NC1CCC(=O)N(CCSc2ccccc2)CC1)OCc1ccccc1 (stereo not given),1.1
19,COc1cc(C(C(=O)NCC2CCCO2)N(C(=O)Cn2nnc3ccccc32)c2ccc(C(C)=O)cc2)ccc1O (stereo not given),-7.43
20,CCCCNC(=O)C1CC(c2ccccc2[N+](=O)[O-])=NO1 (stereo not given),0.43
21,CCOC(=O)c1ccc(CSc2nnc(N)s2)cc1,3.29
22,CCOC(=O)CSc1nc(C2CC2)cc(-c2ccc(Cl)cc2)c1C#N,-4.91
23,Cc1ccc(-c2nnc(Sc3nc4ccccc4o3)c3ccccc23)cc1,-10.4

row,SMILES,inhibition [%]
1,Clc1ccc(-c2nnc(Sc3nc4ccccc4o3)c3ccccc23)cc1,-4.13
2,CCc1nc2cccnc2n1-c1ccc(CC(=O)O)cc1,-1.43
3,Fc1ccc(N2CCN(C(=S)NCc3ccco3)CC2)cc1,1.09
4,O=C(CSC(=S)N1CCCC1)c1ccccc1,-7.15
5,CC1CCCN(C(=S)SCC(=O)c2cc(Br)cc(Br)c2O)C1 (stereo not given),1.93
6,Cc1cc(NC(=O)CSc2n[nH]c(CC(C)C)n2)no1,-10.9
7,Cc1ncc(CN2CCC(n3nccc3NC(=O)c3ccccc3)CC2)s1,-15.1
8,CCn1cc2nc(SCC(=O)Nc3ccc(F)cc3F)n(Cc3ccccc3)c(=O)c2n1,-4.3
9,CN(C)CCCN(C(=O)c1ccc(Br)s1)c1nc2cc3c(cc2s1)OCCO3,9.92
10,CN(C)CCCN(C(=O)c1cc2cc([N+](=O)[O-])ccc2s1)c1nc2cc3c(cc2s1)OCCO3,-1.83
11,COc1ccc(C(C[N+](=O)[O-])c2c(-c3ccccc3)cc3ccccn23)cc1OC (stereo not given),-0.65
12,COc1ccc(C(C[N+](=O)[O-])c2c(-c3ccccc3)cc3ccccn23)cc1 (stereo not given),-3.56
13,Cc1cccc(Cn2c(SCC(=O)Nc3ccccc3)nc3c2c(=O)[nH]c(=O)n3C)c1,-13.5
14,CCCC(c1nnnn1CC1CCCO1)N1CCN(c2cc(Cl)ccc2C)CC1 (stereo not given),1.1
15,CCCCCCCc1nc2nc(C)c(Br)c(=O)n2[nH]1,8.34
16,CCCn1c(SCC(=O)Nc2ccc3c(c2)OCCO3)nnc1-c1ccco1,-7.16
17,O=C(C[C@H]1C/C=C\C[C@H](NC(=O)OCC2c3ccccc3-c3ccccc32)C(=O)OC[C@@H]2CCCN2C1=O)N[C@H](CO)Cc1ccccc1,-0.02
18,O=C(C[C@@H]1C/C=C\C[C@H](NC(=O)OCC2c3ccccc3-c3ccccc32)C(=O)OC[C@@H]2CCCN2C1=O)N[C@@H](CO)Cc1ccccc1,1.79
19,Cc1occc1-c1nnc(SCC(=O)N(C)c2ccccc2)n1C,-1.83
20,CC(C)(c1ccccc1)c1ccc(OCC(O)CN2CCCC2)cc1 (stereo not given),1.65
21,CC(=O)c1ccc(OCC(O)COc2ccc(C(C)=O)cc2)cc1,6.86
